Here are results for eleven molecules from ChEMBL document CHEMBL3988442, “University of Dundee, Small-Polar-MMV Screening Library” (2021).

For some of these results: Measured potencies and affinities stand elsewhere.

What all share (design): scale not given: direction of the effect not stated beside the values
In assay [1] the target is Protein translocase subunit SecA (Escherichia coli (strain K12)) (UniProt P10408). Description: Assay to Identify E. coli SecA ATPase Inhibitors. The note with it: 30 µM. It is filed as functional.
Sequence of Protein translocase subunit SecA (Escherichia coli (strain K12)) (P10408 whole entry): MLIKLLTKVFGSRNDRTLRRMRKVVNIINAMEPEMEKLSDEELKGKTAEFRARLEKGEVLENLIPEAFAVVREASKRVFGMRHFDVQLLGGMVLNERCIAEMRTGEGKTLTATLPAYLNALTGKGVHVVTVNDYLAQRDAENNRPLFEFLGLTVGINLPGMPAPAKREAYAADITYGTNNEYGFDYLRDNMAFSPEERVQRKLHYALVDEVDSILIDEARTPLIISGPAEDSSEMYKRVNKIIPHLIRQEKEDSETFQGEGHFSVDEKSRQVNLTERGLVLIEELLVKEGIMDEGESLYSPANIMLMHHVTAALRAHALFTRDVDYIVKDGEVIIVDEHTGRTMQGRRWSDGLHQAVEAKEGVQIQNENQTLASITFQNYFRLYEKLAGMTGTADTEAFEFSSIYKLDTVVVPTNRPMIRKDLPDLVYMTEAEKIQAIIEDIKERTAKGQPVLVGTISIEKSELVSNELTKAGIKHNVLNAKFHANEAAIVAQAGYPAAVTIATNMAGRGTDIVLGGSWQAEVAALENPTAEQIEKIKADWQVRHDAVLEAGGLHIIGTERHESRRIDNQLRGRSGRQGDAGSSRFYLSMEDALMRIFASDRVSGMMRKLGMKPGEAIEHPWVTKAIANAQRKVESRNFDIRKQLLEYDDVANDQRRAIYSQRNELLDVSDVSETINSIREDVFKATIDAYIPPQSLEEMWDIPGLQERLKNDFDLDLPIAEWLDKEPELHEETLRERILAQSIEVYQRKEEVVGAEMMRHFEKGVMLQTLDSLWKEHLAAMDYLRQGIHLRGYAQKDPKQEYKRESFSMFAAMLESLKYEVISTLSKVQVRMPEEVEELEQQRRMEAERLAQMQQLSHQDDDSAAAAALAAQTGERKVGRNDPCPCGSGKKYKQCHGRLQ
The target in assay [2] is T1, Ubiquitin-activating enzyme e1, putative (Leishmania donovani (strain BPK282A1)) (UniProt E9BSI1).
T1 sequence (whole entry): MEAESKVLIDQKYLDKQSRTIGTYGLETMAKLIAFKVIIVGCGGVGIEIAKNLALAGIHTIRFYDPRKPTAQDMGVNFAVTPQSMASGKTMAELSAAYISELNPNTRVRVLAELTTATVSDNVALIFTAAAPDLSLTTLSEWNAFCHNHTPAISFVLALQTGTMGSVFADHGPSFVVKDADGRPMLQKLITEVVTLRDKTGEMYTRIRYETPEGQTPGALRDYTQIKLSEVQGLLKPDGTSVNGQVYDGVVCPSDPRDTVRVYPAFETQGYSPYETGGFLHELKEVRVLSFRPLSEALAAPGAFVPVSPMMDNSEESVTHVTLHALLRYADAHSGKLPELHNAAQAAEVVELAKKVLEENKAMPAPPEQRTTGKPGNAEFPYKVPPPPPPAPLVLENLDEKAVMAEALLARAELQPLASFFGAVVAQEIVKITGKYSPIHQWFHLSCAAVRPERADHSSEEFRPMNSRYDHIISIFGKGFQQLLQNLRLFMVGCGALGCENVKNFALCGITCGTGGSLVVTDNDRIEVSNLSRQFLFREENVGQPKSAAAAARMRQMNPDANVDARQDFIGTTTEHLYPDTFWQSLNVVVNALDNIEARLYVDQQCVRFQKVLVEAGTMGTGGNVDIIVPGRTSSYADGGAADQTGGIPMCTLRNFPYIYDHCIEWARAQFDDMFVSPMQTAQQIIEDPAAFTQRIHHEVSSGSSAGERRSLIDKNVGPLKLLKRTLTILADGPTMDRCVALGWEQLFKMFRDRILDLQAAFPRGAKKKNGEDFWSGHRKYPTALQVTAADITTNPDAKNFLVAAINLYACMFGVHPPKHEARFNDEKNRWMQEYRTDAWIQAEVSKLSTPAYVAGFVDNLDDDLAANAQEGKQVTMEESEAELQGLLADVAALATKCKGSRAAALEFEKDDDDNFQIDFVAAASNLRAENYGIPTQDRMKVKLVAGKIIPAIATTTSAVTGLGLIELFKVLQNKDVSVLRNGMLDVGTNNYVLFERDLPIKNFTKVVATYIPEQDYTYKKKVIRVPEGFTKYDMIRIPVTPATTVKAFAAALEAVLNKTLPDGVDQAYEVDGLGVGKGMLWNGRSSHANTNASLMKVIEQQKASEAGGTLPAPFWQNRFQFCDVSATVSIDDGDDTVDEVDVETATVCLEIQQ
Kind of assay: Leishmania donovani Ubiquitin Activating Enzyme (LdE1). Type of assay: functional. Particulars: 30 µM.

In assay [3] the target is AMP-activated protein kinase, AMPK (Homo sapiens) (UniProt P54646+O43741+P54619+Q9UGJ0+Q9Y478+Q13131+Q9UGI9). Kind of assay: AMP-dependent Kinase enzyme assay. An in vitro enzyme assay that detects ADP turnover that is directly proportional to AMPK activity. This uses naive AMPK that is activated during the assay with MK-8722. Type of assay: functional. The note with it: 30 µM.

Assay [4] concerns the target Sialic acid-binding Ig-like lectin 9 (Homo sapiens) (UniProt Q9Y336). Description: Hs-Siglec9 ALPHAscreen SOP 20170721. Particulars: 10 µM.
The test system of assay [5] is Trypanosoma cruzi. Description: Trypanosoma cruzi phosphomannomutase and mannose-1-phosphate guanylyltransferase assay. It is filed as functional. The note with it: 10 µM.
The target of assay [6] is T2, Arginase-2, mitochondrial (Homo sapiens) (UniProt P78540).
T2 sequence (whole entry): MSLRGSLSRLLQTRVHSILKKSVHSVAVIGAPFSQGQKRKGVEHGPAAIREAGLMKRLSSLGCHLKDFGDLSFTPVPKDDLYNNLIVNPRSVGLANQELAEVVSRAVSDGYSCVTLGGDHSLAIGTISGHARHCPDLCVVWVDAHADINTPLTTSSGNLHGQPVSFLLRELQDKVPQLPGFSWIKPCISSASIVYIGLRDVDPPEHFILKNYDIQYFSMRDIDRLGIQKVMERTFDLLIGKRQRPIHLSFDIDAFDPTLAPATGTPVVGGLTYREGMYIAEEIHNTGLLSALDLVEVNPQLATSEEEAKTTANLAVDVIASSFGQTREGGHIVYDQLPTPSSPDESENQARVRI
Kind of assay: in vitro enzyme assay to detect the production of urea directly proportional to the activity of Arginase II. Further: in the data most compounds retested in dose-response had high values. The note with it: 33.3 µM. It is filed as functional.

Assay [7] addresses T3, Proteasome subunit beta (Trypanosoma cruzi) (UniProt O96673).
T3 sequence (whole entry): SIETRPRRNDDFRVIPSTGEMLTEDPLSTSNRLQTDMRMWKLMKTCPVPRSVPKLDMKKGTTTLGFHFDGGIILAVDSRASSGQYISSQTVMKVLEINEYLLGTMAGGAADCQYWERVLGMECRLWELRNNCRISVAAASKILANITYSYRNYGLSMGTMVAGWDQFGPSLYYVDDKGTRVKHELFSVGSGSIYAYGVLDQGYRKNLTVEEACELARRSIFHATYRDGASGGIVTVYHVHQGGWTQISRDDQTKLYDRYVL
Kind of assay: Trypanosoma cruzi proteasome chymotrypsin-like activity (TcProtChymo) assay. Further: in the data most compounds retested in dose-response had high values. Type of assay: functional. Particulars: 9.37 µM.

The species entered for assay [8] is Homo sapiens. Kind of assay: To identify inhibition of the IFN signalling (Jak-Stat) pathway via expression of an eGFP reporter gene under the control of an IFN-stimulated response element (ISRE) containing MxA promoter. Type of assay: functional. The note with it: 30 µM. Background: A reporter such as luciferase makes a cellular process visible.
The target in assay [9] is T4, Tyrosyl-tRNA synthetase, putative (Trypanosoma cruzi (strain CL Brener)) (UniProt Q4DSP6).
T4 sequence (whole entry): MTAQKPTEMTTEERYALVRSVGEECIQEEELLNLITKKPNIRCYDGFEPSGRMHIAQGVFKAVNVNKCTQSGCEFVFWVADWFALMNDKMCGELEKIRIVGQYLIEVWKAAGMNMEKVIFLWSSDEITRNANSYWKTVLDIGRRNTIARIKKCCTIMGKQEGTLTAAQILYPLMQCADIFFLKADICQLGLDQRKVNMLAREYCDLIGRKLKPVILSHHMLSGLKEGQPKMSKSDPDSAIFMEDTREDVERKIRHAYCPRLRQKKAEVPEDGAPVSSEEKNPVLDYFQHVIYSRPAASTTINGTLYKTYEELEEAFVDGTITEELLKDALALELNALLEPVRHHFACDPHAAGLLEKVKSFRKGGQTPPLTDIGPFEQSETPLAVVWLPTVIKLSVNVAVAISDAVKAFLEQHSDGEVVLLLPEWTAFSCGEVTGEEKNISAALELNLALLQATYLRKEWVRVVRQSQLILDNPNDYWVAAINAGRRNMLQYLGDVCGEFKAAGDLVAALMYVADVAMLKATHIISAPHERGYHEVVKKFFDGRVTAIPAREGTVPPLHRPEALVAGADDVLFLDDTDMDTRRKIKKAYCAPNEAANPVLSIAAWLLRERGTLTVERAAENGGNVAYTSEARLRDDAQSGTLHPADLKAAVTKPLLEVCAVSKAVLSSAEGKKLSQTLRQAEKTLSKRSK
Kind of assay: Trypanosoma cruzi tyrosyl tRNA synthetase (TcYRS) _High Tyrosine SOP. Further: in the data most compounds retested in dose-response had high values. Type of assay: functional. Particulars: 30 µM.

Assay [10] deals with T4, Tyrosyl-tRNA synthetase, putative (Trypanosoma cruzi (strain CL Brener)). Kind of assay: Trypanosoma cruzi tyrosyl tRNA synthetase (TcYRS) SOP. Type of assay: functional. The note with it: 30 µM.
Assay [11] deals with Chromo domain-containing protein 1 (Saccharomyces cerevisiae (strain ATCC 204508 / S288c) (Baker's yeast)) (UniProt P32657). Description: ScCHD-1 Enzyme Inhibition Assay. Further: in the data most compounds retested in dose-response had high values. It is filed as functional. Particulars: 30 µM.
Sequence of Chromo domain-containing protein 1 (Saccharomyces cerevisiae (strain ATCC 204508 / S288c) (Baker's yeast)) (P32657 whole entry, the tested form may be a part): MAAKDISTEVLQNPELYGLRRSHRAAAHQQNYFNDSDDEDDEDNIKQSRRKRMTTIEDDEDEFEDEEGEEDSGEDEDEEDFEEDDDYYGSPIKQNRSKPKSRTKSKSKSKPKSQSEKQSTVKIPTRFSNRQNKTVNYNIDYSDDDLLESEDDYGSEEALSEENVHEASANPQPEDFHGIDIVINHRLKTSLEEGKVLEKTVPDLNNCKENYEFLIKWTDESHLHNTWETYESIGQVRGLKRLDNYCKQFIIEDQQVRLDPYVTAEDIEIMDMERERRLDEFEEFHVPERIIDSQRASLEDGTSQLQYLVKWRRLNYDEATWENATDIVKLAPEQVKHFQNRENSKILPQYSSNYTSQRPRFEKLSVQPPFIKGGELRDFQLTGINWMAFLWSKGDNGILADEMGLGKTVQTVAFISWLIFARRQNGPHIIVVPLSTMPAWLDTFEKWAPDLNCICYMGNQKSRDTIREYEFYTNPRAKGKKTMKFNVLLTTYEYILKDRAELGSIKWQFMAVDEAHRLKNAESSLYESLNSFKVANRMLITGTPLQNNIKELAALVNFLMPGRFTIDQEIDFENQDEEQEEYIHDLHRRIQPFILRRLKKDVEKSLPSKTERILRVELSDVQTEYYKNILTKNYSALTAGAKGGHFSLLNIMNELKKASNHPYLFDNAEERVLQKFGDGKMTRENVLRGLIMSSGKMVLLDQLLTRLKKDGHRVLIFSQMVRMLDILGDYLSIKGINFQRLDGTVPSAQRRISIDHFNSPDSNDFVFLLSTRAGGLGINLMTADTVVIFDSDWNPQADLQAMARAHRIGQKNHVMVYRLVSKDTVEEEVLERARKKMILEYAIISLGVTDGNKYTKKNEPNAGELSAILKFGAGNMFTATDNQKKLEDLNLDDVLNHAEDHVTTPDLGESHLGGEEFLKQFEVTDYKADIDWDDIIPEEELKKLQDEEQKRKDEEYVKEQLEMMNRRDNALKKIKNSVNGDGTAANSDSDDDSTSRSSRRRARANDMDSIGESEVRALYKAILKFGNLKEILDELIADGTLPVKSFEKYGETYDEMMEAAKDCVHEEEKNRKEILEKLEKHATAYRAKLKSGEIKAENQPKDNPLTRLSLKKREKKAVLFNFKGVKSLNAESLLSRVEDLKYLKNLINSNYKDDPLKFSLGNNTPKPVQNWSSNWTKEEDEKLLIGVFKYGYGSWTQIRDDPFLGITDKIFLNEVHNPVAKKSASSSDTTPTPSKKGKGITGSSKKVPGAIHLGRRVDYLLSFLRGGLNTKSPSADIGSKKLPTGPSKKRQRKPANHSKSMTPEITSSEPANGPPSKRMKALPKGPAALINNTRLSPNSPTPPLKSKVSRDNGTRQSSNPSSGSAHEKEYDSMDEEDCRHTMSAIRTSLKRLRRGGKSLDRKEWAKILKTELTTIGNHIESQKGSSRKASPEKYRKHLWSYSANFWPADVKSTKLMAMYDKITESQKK

Sequence of Sialic acid-binding Ig-like lectin 9 (Homo sapiens) (Q9Y336 whole entry): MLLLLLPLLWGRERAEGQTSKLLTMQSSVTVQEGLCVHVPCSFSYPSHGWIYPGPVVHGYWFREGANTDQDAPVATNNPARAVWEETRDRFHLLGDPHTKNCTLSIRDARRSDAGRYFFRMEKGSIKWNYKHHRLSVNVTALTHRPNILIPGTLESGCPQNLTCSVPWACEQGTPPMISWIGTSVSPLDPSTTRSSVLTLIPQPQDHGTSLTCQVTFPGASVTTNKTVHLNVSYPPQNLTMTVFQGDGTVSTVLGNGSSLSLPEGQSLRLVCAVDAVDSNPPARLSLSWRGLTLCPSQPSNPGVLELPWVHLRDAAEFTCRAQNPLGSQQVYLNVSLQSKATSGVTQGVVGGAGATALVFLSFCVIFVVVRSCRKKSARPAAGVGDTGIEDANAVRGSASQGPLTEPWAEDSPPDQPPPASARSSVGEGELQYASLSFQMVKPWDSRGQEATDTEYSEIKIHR

With `CCn1c(CN2CCN(CC(N)=O)CC2)nc2c(F)cccc21`, the Percent Effect was -3.22% in assay [1]; 5.26% in assay [2]; 7.34% in assay [3]; 6.21% in assay [4]; 8.84% in [5]; -2.3% in assay [6]. Also, the Percent Effect in assay [7] is 1.34%; in assay [8], -11.4%; in assay [9], 7.35%; in [10], 9.76%; in assay [11], -5.52%.
Regarding `Cc1occc1C(=O)N1CCO[C@H]2[C@@H](Oc3ccccn3)CC[C@@H]21`, the Percent Effect was -1.87% in assay [1]; 0% in assay [2]; 5.36% in assay [3]; 1.56% in [4]; 0.984% in [5]; 0.699% in assay [6]. In addition, the Percent Effect in assay [7] was found to be 9.25%; in assay [8] it was 5.34%; in assay [9], 3.19%; in assay [10], 3.85%; in assay [11], 4.85%.
Take `Fc1ccc2c(c1)C(NCc1nnc3n1CCCCC3)CCCO2` (stereo unspecified): the Percent Effect in assay [1] was -2.96%; in assay [2] it was 8.11%; in [3] it was -2.29%; in [4], 19.3%; in assay [5], 7.92%; in assay [6], 23.1%. Further, the Percent Effect is -1.12% in [7]; 0.659% in assay [8]; 2.15% in [9]; 8.64% in assay [10]; -12.5% in assay [11].
In the case of `O=C1CC[C@H]2[C@H](CCN2C(=O)C2CCCO2)N1CCN1CCCC1` (stereo partly specified), the Percent Effect is 1.49% in [1]; 1.33% in [2]; 6.35% in [3]; -1.83% in [4]; 0.393% in assay [5]; -3.7% in assay [6]. The Percent Effect was 10.7% in assay [7]; -5.66% in assay [8]; 2.12% in assay [9]; 0% in assay [10]; -4.01% in [11].
Regarding `O=C(NCC1CC1)Nc1cccc(N2CCN(CC3CC3)CC2)c1`, the Percent Effect in [1] is -6.91%; in [2], 13.5%; in [3], -7.28%; in assay [4], 31.9%; in [5], 5.38%; in assay [6], 1.24%. The Percent Effect in assay [7] was 6.78%; in [8], -5.11%; in assay [9] it was 3.23%; in assay [10], 16.1%; in assay [11], -13.1%.
In the case of `Cc1ccc(CN2CCOC3(COCCN(CCN(C)C)C3)C2)o1` (stereo unspecified), the Percent Effect was -3.53% in [1]; 5.33% in [2]; 9.65% in [3]; 0.443% in assay [4]; 1.18% in assay [5]; -0.699% in assay [6]. Moreover, the Percent Effect in assay [7] is 14%; in assay [8], 3.66%; in [9] it was 8.51%; in [10], 19.2%; in assay [11], -3.31%.
In the case of `CC(=O)N1CCC(c2ccnc(Nc3cnccn3)n2)C1` (stereo unspecified), the Percent Effect is -0.594% in assay [1]; 13.3% in [2]; 12.9% in assay [3]; 1.15% in [4]; -4.72% in assay [5]; -4.43% in [6]. The Percent Effect in [7] is 5.73%; in assay [8], 5.13%; in assay [9], 4.25%; in assay [10] it was 16.7%; in [11] it was -5.82%.
For `O=C(O)C1(Cc2ccccc2Cl)CCN(c2ncccc2F)CC1`, the Percent Effect in [1] is -0.132%; in [2] it was 5.41%; in [3], -2.78%; in [4], 5.67%; in [5] it was 1.54%; in assay [6], 1.91%. In addition, the Percent Effect in assay [7] is 19.5%; in [8], 7.74%; in assay [9] it was 6.88%; in assay [10] it was 2.44%; in [11], -3.4%.
Turning to `CCCOc1ccc(NC(=O)NCCC(=O)N(C)C)cc1Cl`, the Percent Effect is -2.86% in assay [1]; 13.7% in assay [2]; -18.2% in [3]; 4.95% in assay [4]; 4.5% in [5]; 0.909% in assay [6]. Also, the Percent Effect is 19% in [7]; 12.8% in assay [8]; 4.3% in assay [9]; 12.5% in assay [10]; -6.34% in assay [11].
Turning to `CC(=O)N(Cc1ncc(C(C)C)o1)C1CCN(Cc2nccn2C)C1` (stereo unspecified), the Percent Effect in assay [1] is -2.57%; in assay [2] it was 13.5%; in [3] it was -4.73%; in assay [4], 4.8%; in assay [5], 3.25%; in assay [6], -1.29%. Also, the Percent Effect in assay [7] was 14.4%; in assay [8], -11.4%; in assay [9] it was 10.9%; in assay [10], 28.1%; in [11], -1.74%.
`CN(Cc1cn2c(n1)CN(C1CCOC1)CC2)Cc1ccco1` (stereo unspecified): the Percent Effect in assay [1] is 0.0628%; in [2], 5.33%; in assay [3], 0.778%; in assay [4] it was 1.26%; in [5] it was 5.99%; in assay [6], -58.2%. For the same molecule, the Percent Effect in assay [7] was 16.1%; in [8], 15.2%; in assay [9], 6.25%; in assay [10] it was 20%; in assay [11], -10.2%.
